Pf growth 48h = P. falciparum growth inhibition at 48 hours (one generation); P. falciparum luciferase growth in erythrocytes, 48 h; Potency, µM (top dose mostly 28.7 µM), for inactives: at the highest dose activity change, negative = inhibition, hits mostly inhibitors; 5.9% of 310,000 active; AID 504832; also: potency is read from the fitted curve at half-maximal effect
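Parasite viability was followed by luminescence of a genomically integrated firefly luciferase. Cultures held 0.1% parasitemia at 2% hematocrit (final), incubated under 5% CO2 at 37 C.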
FBPA Giardia inh = inhibitors of Giardia lamblia fructose-1,6-bisphosphate aldolase | A8B2U2 | 0.71% of 290,000 active | Potency, µM (doses to about 59.6 µM), for inactives: at the highest dose activity, negative = inhibition, hits mostly inhibitors | purified Giardia FBPA | AID 2451; also: potency is read from the fitted curve at half-maximal effect; nearly all actives have a fitted effect of over 55% in size
Target sequence (A8B2U2 whole entry, looked up): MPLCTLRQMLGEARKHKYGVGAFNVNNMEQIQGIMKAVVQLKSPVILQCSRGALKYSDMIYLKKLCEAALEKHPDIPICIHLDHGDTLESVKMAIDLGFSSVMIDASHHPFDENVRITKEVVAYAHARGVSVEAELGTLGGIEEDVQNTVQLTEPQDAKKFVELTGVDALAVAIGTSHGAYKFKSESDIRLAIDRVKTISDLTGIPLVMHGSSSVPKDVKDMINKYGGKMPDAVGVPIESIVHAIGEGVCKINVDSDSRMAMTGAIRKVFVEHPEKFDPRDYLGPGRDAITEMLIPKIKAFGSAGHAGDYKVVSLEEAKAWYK
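40 nM FBPA preincubated 10 min at RT with compound (up to 57.5 uM final), then substrate plus GAPDH/TPI/NAD/arsenate coupling and diaphorase/resazurin added. Fluorescence read after 20 min at RT, 525/598 nm.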
HCMV antiviral = inhibitors of human cytomegalovirus. activity change, negative = inhibition, % at 57.5 µM. 4.5% of 410,000 active. HFF cells, HCMV-luciferase reporter, 72 h; hits give low values; in the data active = activity change below about -60%; inconclusive = no clear call, values can overlap the other calls; inactive = above about -39%
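Two compound doses tested in HFFs infected with HCMV-luciferase, MOI 1 PFU/cell, 72 h at 37C. Lysate luminescence read with OneGlo; data normalized against buffer-only and 10uM Salinomycin inhibitor controls.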
Sm TGR block = blocks Schistosoma mansoni thioredoxin glutathione reductase; purified TGR, DTNB reduction, TNB absorbance 405 nm; Potency, µM (titrated, usually from 114 µM), for inactives: at the top dose activity change, negative = inhibition, hits mostly inhibitors; 3% of 360,000 active; also: potency is read from the fitted curve at half-maximal effect; nearly all actives have a fitted effect of over 60% in size
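First, TGR (20 nM dispensed) and NADPH were mixed with compound. Second, a 15 min room-temperature incubation followed. Third, further NADPH and then DTNB were added to start the reaction. Finally, TNB absorbance was monitored kinetically.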
Pf growth 96h = P. falciparum growth inhibition at 96 hour, primary screen for plastid delayed-death inhibitors. Potency, µM (series often up to 28.7 µM), without a hit: at the top dose activity change, negative = inhibition, most hits filed as inhibitors. 6.9% of 320,000 active. AID 504834. P. falciparum luciferase reporter growth, 96 h; also: potency is read from the fitted curve at half-maximal effect
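Readout is luminescence from an integrated firefly luciferase in P. falciparum. Red cells, 2% hematocrit and 0.05% parasitemia final, were cultured with compound through two parasite generations (96 hours) at 37 C, 5% CO2.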
The depositor's hits bear a star; ? = inconclusive; / = no result given; [ ] = remark or other dose. Sampled rows, rich in hits. Any-hit rate of the full collection: about 14%. Unless noted, calls follow the shape of the dose curve; as a rule, active = well fitted curve in the direction sought with a large enough effect; inconclusive = small, poorly fitted or top-dose-only effect, or another doubt; inactive = no such curve, though single readings can be large; an effect the other way counts as inactive or inconclusive. % is scaled to controls: 0 for no effect and ±100 for the full control effect.

SMILES	Pf growth 48h	FBPA Giardia inh	HCMV antiviral	Sm TGR block	Pf growth 96h
CCOc1ccc(S(=O)(=O)N2CCN(C(=O)CCOc3ccccc3C)CC2)cc1	10µM*	/	?	-14%	?
COc1ccc(/C=C/C(=O)OCC(=O)NC2CCCCCC2)cc1	/	/	-19	/	/
COc1ccc(CCNC(=O)/C(C#N)=C/c2cccc(OCc3ccccc3)c2)cc1OC	?	-6%	28	0%	12µM*
O=C(CNc1cccc(S(=O)(=O)N2CCCCC2)c1)Nc1cccc(F)c1	2.9µM*	/	?	-3%	2.3µM*
O=C(Nc1ccc(NC(=S)NC(=O)c2cccs2)cc1)c1ccccc1	?	-11%	-30	14%	33%
CC(NC(=O)c1ccc(C(C)(C)C)cc1)C(c1cccs1)N1CCOCC1 (centres undefined)	13µM*	-5%	9	2%	12µM*
Cc1ccc(/C=C2\SC(=S)N(CCCC(=O)Nc3cccc(C(=O)O)c3)C2=O)cc1	-6%	/	-35	2%	-3%
COc1cccc(-c2sc3ccc(OC)cc3c2-c2ccc(O)cc2)c1	?	/	-6	1%	?
Cc1cc(C)c(C(=O)NC2CCCc3c2cnn3-c2ccc(C)c(C)c2)c(=O)[nH]1 (centres undefined)	1%	/	-10	-2%	23%
CCOc1ccccc1NC(=O)C(c1ccccc1)N1CCN(C(=O)c2ccco2)CC1 (centres undefined)	9.3µM*	/	1	?	?
COc1ccc(CCNC(=O)CN(c2cc(OC)ccc2OC)S(=O)(=O)c2ccccc2)cc1	9.3µM*	-5%	55	0%	9%
C=C(C)C1CCC(C)C(OC(C)=O)C1 (centres undefined)	/	6%	/	/	/
CCCC[C@]12Cc3cc(C#N)ccc3C(O1)c1c(c3cc(F)ccc3oc1=O)O2	-14%[5.75 µM]	-23%[12.9 µM]	/	-33%[22.9 µM]	1.3µM*
COc1ccc(C(=O)Nc2ccc(NC(=O)c3cc(OC)c(OC)c(OC)c3)cn2)cc1	2.1µM*	?	-30	1%	32%
Cc1ccc(C(=O)Cc2ccccc2)cc1	/	/	-6	/	/
Cc1cccn2c(=O)c3cc(C(=O)NCCc4ccccc4)c(=N)n(CC4CCCO4)c3nc12 (centres undefined)	2.3µM*	5%	14	3%	29%
COC(=O)C1=C(C)N(Cc2cccc(C(F)(F)F)c2)C(=NCc2ccc3c(c2)OCO3)NC1c1ccc(Cl)cc1 (centres undefined)	/	/	-15	/	/
COc1cccc(CCN2CCC(CNS(=O)(=O)c3cc(-c4cc(C)no4)ccc3OC)CC2)c1	4.1µM*	6%	0	7%	10µM*
COCCN=C1Sc2nc3ccc(C)cc3cc2CN1Cc1cccs1	0%	-28%	21	-23%	?
CC(=O)COC(=O)C1CCN(S(=O)(=O)c2cc([N+](=O)[O-])ccc2Cl)CC1	-15%	?	37	7.9µM*	-12%
COc1ccc(C)cc1S(=O)(=O)N1CCN(C(=O)c2ncoc2-c2ccc(F)cc2)CC1	0%	-10%	-5	3%	-27%
CC(C)(C)NCc1cc(Cl)ccc1OCc1cccs1	?	-3%	-28	-1%	9.3µM*
OC(CNCC(c1ccc(Cl)cc1Cl)c1c[nH]c2ccccc12)c1ccccc1 (centres undefined)	?	-5%	-108*	11%	?
C[C@@](N)(C(=O)O)c1ccc(P(=O)(O)O)cc1	/	4%	/	/	/
COc1cccc(-n2c(/C=C\c3ccc(Cl)cc3)nc3ccccc3c2=O)c1	/	/	?	9%	/
SMILES	Pf growth 48h	FBPA Giardia inh	HCMV antiviral	Sm TGR block	Pf growth 96h
CCNC(=O)N1CCC(c2nc3ccccc3s2)CC1	-1%[0.00184 µM]	5%	-6	8%	?
COc1ccc(S[C@]2(C(=O)N3CCCC3)CC(=O)N(c3ccc(Cl)cc3)[C@@H]2c2ccc(OC)cc2)cc1	/	/	-20	/	/
Cc1ccccc1Nc1nnc(SCc2cc(=O)n3ccsc3n2)s1	13µM*	-29%	2	-12%	17µM*
Cc1nn(C)c2c1c(C(F)(F)F)cc(=O)n2Cc1cccc(Br)c1	/	/	-5	9%	/
CCOc1ccc(S(=O)(=O)n2cc(-c3ccc(F)cc3)c(N)n2)cc1	/	-4%	-20	-4%	9.3µM*
O=C(COc1ccc(Cc2ccccc2)cc1)c1ccc(F)cc1	2%	2%	-16	5%	5.2µM*
O=C(O)C1C2C=CC(C2)C1C(=O)NCCCN1CCOCC1 (centres undefined)	6%	1%	-11	-17%	12µM*
COc1ccc(N=C2NC(=O)/C(=C/C=C/c3ccccc3)S2)cc1	7.4µM*	1%	-40	-6%	6.6µM*
CCOC(=O)c1sc(N2C(=O)C(O)=C(C(=O)c3ccc(C)o3)C2c2ccc(OC)c(OC)c2)nc1C (centres undefined)	-20%	/	12	-2%	14%

High-throughput results as filed in PubChem BioAssay.
